Experimental data as given in PubChem BioAssay (NCI).
Compounds without any hit were thinned out: in the full panel of roughly 83,000, 20% have a hit.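 Method: cells in 96-well plates; compound added at one concentration; 48 h incubation; percent growth measured; values under 10 scored active.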 Values without a mark were called inactive. Active and inactive are the calls of the source.

Key:
Assay in all cases: NCI-60 one-dose screen, 48 h (100 = growth as untreated, 0 = no growth, -100 = all killed)
Details in all cases: 10 µM unless noted
SR leukemia = tested on: SR leukemia
RPMI-8226 leukemia = tested on: RPMI-8226 leukemia
OVCAR-8 ovarian = tested on: OVCAR-8 ovarian
OVCAR-5 ovarian = tested on: OVCAR-5 ovarian
SK-OV-3 ovarian = tested on: SK-OV-3 ovarian
IGROV1 ovarian = tested on: IGROV1 ovarian
OVCAR-3 ovarian = tested on: OVCAR-3 ovarian
HS 578T breast = tested on: HS 578T breast
NCI/ADR-RES ovarian = tested on: NCI/ADR-RES ovarian
OVCAR-4 ovarian = tested on: OVCAR-4 ovarian

| Compound | growth (SR leukemia) | growth (RPMI-8226 leukemia) | growth (OVCAR-8 ovarian) | growth (OVCAR-5 ovarian) | growth (SK-OV-3 ovarian) [%] | growth (IGROV1 ovarian) | growth (OVCAR-3 ovarian) | growth (HS 578T breast) | growth (NCI/ADR-RES ovarian) | growth (OVCAR-4 ovarian) |
| --- | --- | --- | --- | --- | --- | --- | --- | --- | --- | --- |
| C=C1CC2(OC1=O)C(=O)Nc1ccccc12 (stereo unspecified) | 5.16% (active) | 24.4% | 89.4% | 66% | 115 | 63% | 6.75% (active) | 83.1% | – | – |
| COc1cc(C(=O)/C=C/c2c(C)n([O-])c3ccc(C)cc3[n+]2=O)cc(OC)c1OC | -35.2% (active) | -17.3% (active) | 5.36% (active) | 78.3% | 96 | 73.7% | 13.2% | 52.8% | 81.2% | – |
| Cc1ccc(Nc2nc(N)nc(Nc3ccc4ccccc4c3)n2)cc1 | 26.8% | 48.2% | 47.7% | 79.9% | – | 51.4% | 8.67% (active) | 47% | 30.6% | 74.7% |
| CCN(CC)CC(O)c1cc(-c2ccc(Cl)cc2)nc2c(C)c(Cl)ccc12 (stereo unspecified) | -79.5% (active) | -32.2% (active) | -82.7% (active) | -97.3% (active) | 29.2 | -84.7% (active) | -100% (active) | -62.4% (active) | -84.7% (active) | – |
| CCCCCCCCCCCCCCCCCCNC(=O)[C@H]1CSC(c2ccc(OC)c(F)c2)N1 (stereo partly specified) | -30.9% (active) | -46.8% (active) | -22.8% (active) | -13.3% (active) | 88.1 | 30.2% | -3.45% (active) | 32.6% | – | – |
| O=C(Nc1ccc(F)cc1)Nc1ccc(CCO)cc1 | 103% | 108% | 104% | 114% | – | 99.9% | 117% | 106% | 108% | 97.6% |
| CCCCCCCCCCCCCCCCCCNC(=O)[C@H]1CSC(c2ccc(F)c(OC)c2)N1 (stereo partly specified) | -42.1% (active) | -49.3% (active) | -28.2% (active) | -87.9% (active) | – | -6.12% (active) | -85.6% (active) | -30.7% (active) | -42.6% (active) | -3.83% (active) |
